This is a sample that favours compounds with a hit; in the whole collection about 3.8% have one here.
HSF-1 act = increases HSF-1 driven luciferase reporter signal; NIH3T3-HGL HSF-1 luciferase reporter, MG132, 8 h; 100% = twice DMSO control signal; activation, % at 9 µM; 300,000 tested, 1.7% active; AID 504408;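 active = mean replicate activation of at least 50% with a set share of replicates each reaching 50%; inconclusive = only one of those two conditions met; inactive = mean below 50% and too few replicates reaching it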;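 note: 0% = median of the neutral control wells and 100% = twice that signal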
HSF1 inh = HSF1 inhibition; NIH3T3-HGL HSE-luciferase, MG132-induced, luminescence 8 h; stronger effect = lower value; activity change, negative = inhibition, % at 7.5 µM (by protocol); 300,000 tested, 0.77% active; AID 2098;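 active = more than half of replicate wells show activity change below -50%, luminescence cut by over half; inconclusive = some wells, but at most half, below -50%; inactive = no replicate well below -50%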;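 note: luciferase reports HSF-1 transcriptional activity via heat shock element; 0% = median of DMSO wells and -100% = zero luminescence signal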
esBAF inh = inhibitors of esBAF chromatin remodeling in mouse ES cells; AID 602393; reporter increase, % at 12.5 µM; 350,000 tested, 2% active; Bmi1-luciferase knock-in reporter, 24 h; 100% = twice the neutral-well signal; in the data active = activation above about 40%; inconclusive = no clear call, values can overlap the other calls;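 note: 0% = median of the plate's neutral control wells and 100% = double that signal; a rise in the Bmi1 reporter signal indicates esBAF inhibition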
Wnt bcat act = activates Wnt/beta-catenin signaling in a reporter cell assay. AID 743398. 300,000 tested, 1.2% active. activator, plate reader. activation, % at 9.35 µM; in the data active = activation above about 30%, passing the limit was not always enough; inconclusive = no clear call, values can overlap the other calls;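 note: 0% = neutral control wells and 100% = positive control wells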
MITF TRPM1 HTS = activators of MITF-driven TRPM1 promoter activity in SK-MEL-5 cells; SK-MEL-5 TRPM1-promoter luciferase, 24 h; % of positive control, neutral wells = 0; activation, % at 12.5 µM; 300,000 tested, 0.75% active;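 active = mean activation of at least 80% with every replicate also reaching 80%; inconclusive = mean reaches 80% but some replicate falls short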;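 note: 0% = neutral control wells and 100% = parthenolide positive control wells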
Active calls of the source: *; ? = inconclusive; / = not tested or not shown.

SMILES | HSF-1 act | HSF1 inh | esBAF inh | Wnt bcat act | MITF TRPM1 HTS
Cn1c2ccccc2c(=O)c2c(=O)n(-c3ccc(F)cc3)c(-c3cccs3)nc21 | 4 | 2 | / | 51* | 12
COc1ccc(OC)c(NC(=O)CCc2nnc3ccc(N4CCC(C)CC4)nn23)c1 | 1 | 3 | -3 | -3 | 1
C(=N\Nc1nccc(-c2cccnc2)n1)/c1ccccc1 | 36 | 18 | / | 49* | /
O=C(c1ccc(S(=O)(=O)N2CCOCC2)cc1)N1CCc2ccccc2C1 | -6 | -1 | -3 | / | -3
CN1CCN(C(=O)C[C@H]2C[C@@H]3c4cc(NC(=O)NC5CCCCC5)ccc4O[C@@H]3[C@H](CO)O2)CC1 | / | / | -1 | / | /
COc1cc(N/N=C/c2ccccc2O)ncn1 | 65* | 21 | / | / | 34
O=C1C2CCCCC2C(=O)N1Cc1ccccc1 (stereo not given) | 68* | 20 | 5 | -2 | -1
CCc1cc(C(=O)Nc2ccc(OC)nc2)sc1C | 15 | 24 | 47* | 21 | 59
O=C(NC1Cc2ccccc2C1)[C@@H]1[C@@H](CO)[C@@H]2Cn3c(cccc3=O)[C@@H]2N1C(=O)c1ccccn1 | / | / | -2 | / | /
CC(C)(C)NC(=O)c1cccc(NC(=O)CSc2ccc(Cl)cc2)c1 | 173* | 117 | 4 | -4 | 4
Clc1ccc(-c2noc(CN3CCCC3)n2)cc1 | 27 | 6 | 44* | 0 | /
O=C(NCCc1ccccc1)c1n[nH]c2ccccc12 | 59* | 35 | 24 | 52* | 63
COCc1nc(-c2ccc(-c3ccc(C)cc3)nc2OC)no1 | 32 | 4 | 43* | 39* | /
CCc1ccc(N2C(=O)Cc3c2nc(N)c(C#N)c3N)cc1 | 11 | -4 | 53* | 15 | 29
COc1ccc(/C=C/C(=O)Oc2cccc(/C=N/NC(=O)c3cccc(F)c3)c2)cc1 | 1 | 9 | 45* | / | /
COc1ccc(N/C=C\C(=O)c2ccc3ccccc3c2)cc1 | 27 | 5 | 43* | 10 | /
O=C(Nc1cccc2ccccc12)OCc1ccccc1 | / | / | 61* | 4 | 48
COc1ccc(-c2cnc3c(c2)C(=O)N([C@@H](C)CO)C[C@@H](C)[C@@H](CN(C)C(=O)C2CC2)O3)cc1 | / | / | 5 | / | /
Cc1cccc(Cc2nnc(CCC(=O)N(C)CCc3ccccc3)o2)c1 | 64* | 40 | ? | 0 | 76
COc1ccc(OCc2cc(C(=O)N3CCSCC3)no2)c(Cl)c1 | 33 | 12 | / | 27 | ?
Cc1ccc(-c2nnn(CC(=O)N(CC(=O)NCC3CCCO3)c3ccc(F)c(Cl)c3)n2)o1 (stereo not given) | / | / | / | / | 1
CCN(CC)S(=O)(=O)c1cccc(-c2nc3n(n2)Cc2ccccc2-3)c1 | 17 | 13 | 75* | -2 | -16
COc1ccccc1-c1ccc2n(c1=O)C[C@@H]1[C@@H](CO)[C@H](C(=O)NC3CCC3)N(C(=O)NC(C)C)[C@H]21 | / | / | 7 | / | /
CO[C@H]1CN(C)C(=O)c2ccc(NC(C)=O)cc2OC[C@H](C)N(C(=O)c2ccccc2F)C[C@H]1C | / | / | -1 | / | /
Cc1[nH]n(-c2ccccc2)c(=O)c1C=NCc1ccco1 | 0 | 0 | / | / | /
SMILES | HSF-1 act | HSF1 inh | esBAF inh | Wnt bcat act | MITF TRPM1 HTS
CC1=NN(C(N)=S)C(=O)C1N=Nc1cccc(C)c1 (stereo not given) | 37 | 12 | 67* | 25 | 50
CN(C)S(=O)(=O)c1cccc(NC(=O)c2ccc(S(=O)(=O)N3CCCCC3)cc2)c1 | -12 | -4 | 3 | -8 | -7
COc1ccc(-c2[nH]ncc2CN2CCCO2)cc1F | 13 | -3 | / | 1 | -4
CN1CCN(C(=O)C2CCC(=O)N(CCc3cccc(F)c3)C2)CC1 (stereo not given) | 21 | -1 | / | -2 | -15
CC(=O)c1ccc(NCC2COc3ccccc3O2)c([N+](=O)[O-])c1 (stereo not given) | ? | 44 | 72* | 76* | 64
CCn1c(O)c(C=Nc2ccccc2)oc1=S | -72 | -67* | 37 | / | 33
O=C(Nc1ccc2c(c1)OCO2)c1cccc(Cl)c1 | 31 | 24 | 64* | -1 | 104*
COc1ccc(NC(=O)Nc2ccc3c(c2)[C@H]2C[C@@H](CC(=O)N4CCOCC4)O[C@H](CO)[C@H]2O3)cc1 | / | / | -2 | / | /
O=C(Nc1ccc(Cl)cc1)Nc1ccc2c(c1)OCO2 | 14 | 17 | 60* | 38* | 63
O=C1OC(c2ccccc2)=CC1=Cc1ccccc1O | / | / | 29 | 29 | /
c1csc(CSc2nc3ccccc3s2)c1 | 56* | 31 | / | / | 98*
C[C@@H]1CN([C@H](C)CO)C(=O)c2cc(NC(=O)Nc3ccc4c(c3)OCO4)ccc2O[C@@H](C)CCCCO[C@H]1CN(C)S(=O)(=O)c1cn(C)cn1 | / | / | 58* | / | /
O=C(Oc1ccccc1/C=C\C(=O)c1cc2ccccc2o1)c1cccc(F)c1 | 235* | 199 | / | / | 11
CO[C@H]1CN(C)C(=O)c2ccc(NS(C)(=O)=O)cc2OC[C@@H](C)N(C(=O)C2CC2)C[C@H]1C | / | / | 0 | / | /
COc1ccc(C(=O)c2ccc(CC#N)s2)cc1 | 43 | 16 | 51* | / | ?
CCN(CC)c1ccc(/C=N/N2CCOCC2)c(O)c1 | -5 | -6 | / | / | 109*
Cc1c(C(=O)Nc2ccc(Br)cc2)cnn1C | 29 | 5 | / | 40* | 28
CCOc1ccc(NC(=O)CC2C(=O)N(CC)C(=S)N2CCN2CCOCC2)cc1 (stereo not given) | -15 | 6 | / | 0 | -4
CCCC(=O)Nc1ccc2c(c1)C(=O)N(C)C[C@@H](OC)[C@@H](C)CN(C(=O)C1CCCC1)[C@@H](C)CO2 | / | / | 1 | / | /
CCCN1CCC(=O)N([C@H](CSc2ccccc2)CC(C)C)CC1 | 2 | -2 | 37 | 16 | 93*
O=C1S/C(=C/c2ccc(N3CCOCC3)o2)C(=O)N1Cc1c(F)cccc1Cl | 102* | 94 | -8 | / | /
O=C(Nc1ccc(F)cc1)N[C@@H]1C=C[C@@H](CC(=O)N2CCCCC2)O[C@@H]1CO | / | / | -1 | / | /
COc1ncccc1-c1nnn(-c2ccc(F)cc2)n1 | 40 | 21 | 54* | 34* | -15
O=C(Cc1ccccc1F)NC1CCCc2ccccc21 (stereo not given) | 15 | 3 | 6 | 5 | 17
COc1ccc(/C=C/C(=O)O/N=C(\N)c2ccccn2)cc1OC | / | / | ? | 1 | 81*
SMILES | HSF-1 act | HSF1 inh | esBAF inh | Wnt bcat act | MITF TRPM1 HTS
C[C@H](CO)N1C[C@H](C)[C@@H](CN(C)Cc2ccc3c(c2)OCO3)Oc2ccc(NC(=O)CCN3CCOCC3)cc2CC1=O | / | / | -3 | / | /
CNC[C@@H]1Oc2cc(C#CCC(C)C)ccc2S(=O)(=O)N([C@H](C)CO)C[C@H]1C | / | / | 0 | / | /
CCS(=O)(=O)c1ncc(Cl)c(C(=O)Nc2ccc(C)cc2)n1 | -98 | -98* | -3 | -8 | /
CCn1c(CNc2ccc(C(=O)O)cc2)nc2ccccc21 | -8 | -4 | 6 | 2 | -10
C[C@@H]1CN([C@H](C)CO)C(=O)c2cc(-c3cccnc3)cnc2O[C@H]1CN(C)C(=O)Cc1cccnc1 | / | / | 2 | / | /
O=C(N/N=C/c1ccncc1)c1ccc2c(c1)OCO2 | 2 | -15 | 11 | 0 | 30
COc1ccccc1N1CCN(Cc2ccc(O)c3ncccc23)CC1 | 16 | -5 | -28 | / | -88

Source: PubChem (Broad Institute)
